Only some compounds are listed: those with a hit (about 8.1% of all), similar ones and a draw of the others.
MCF10A rerep – inducers of DNA re-replication in MCF 10A breast cells; Potency, µM (highest dose often 46.1 µM), usual class: activators; MCF 10A DNA re-replication, Hoechst nuclear intensity, 48 h; 350,000 compounds, 2.9% hits; also: nearly all actives have a fitted effect of over 50% in size
ELG1 repair inh – blocks ELG1-dependent DNA repair in HEK293T cells | HEK293T ELG1-luciferase reporter, luminescence, 16 h; DNA damage induced by 5-fluorouridine | Potency, µM (series often up to 46.1 µM), hits mostly inhibitors | 330,000 compounds, 2.3% hits | AID 504467; also: nearly all actives have a fitted effect of over 55% in size
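Luminescence from the luciferase reporter, measured 30 min after ONE-Glo reagent at room temperature, was the read-out. Beforehand, 2,000 cells per well were exposed for 16 hr at 37 °C to 5-fluorouridine together with compound or vehicle.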
SW480 rerep – induces DNA re-replication in SW480 colon adenocarcinoma cells | SW480 DNA re-replication, Hoechst DNA content imaging, 48 h | Potency, µM (titrated, usually from 46.1 µM), actives largely listed as activators | 340,000 compounds, 1.8% hits | AID 624297; also: nearly all actives have a fitted effect of over 55% in size
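Image-based DNA-content assay: after two days of treatment, nuclei were labelled with the DNA dye Hoechst and imaged, and hits were compounds raising the count of nuclei showing high fluorescence intensity.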
KB-3-1 cytotox – KB-3-1 parental cell cytotoxicity | KB-3-1 viability, CellTiter-Glo ATP luminescence, 72 h | Potency, µM (series often up to 46.1 µM), hits mostly cytotoxic | 400,000 compounds, 1.4% hits | AID 1347075; also: nearly all actives have a fitted effect of over 60% in size
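KB-3-1 cells, DMEM (no phenol red) + 10% FBS; compound by pin transfer, 72 h, 37 °C. Readout: CellTiter-Glo luminescence after 10 min. Data normalized, curve-fitted.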
KB-V1 cytotox – KB-V1 MDR subline cytotoxicity | KB-V1 MDR cells viability, CellTiter-Glo, 72 h | AID 1347076 | Potency, µM (highest dose often 46.1 µM), most hits filed as cytotoxic | 400,000 compounds, 3.4% hits; also: nearly all actives have a fitted effect of over 60% in size
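In this primary screen, KB-V1 cells overexpressing P-gp are incubated with library compounds (lowest to highest concentration) for 72 h at 37 degrees C before a luminescent ATP viability read.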
ELG1 FLuc counter – luciferase inhibition in cell-free luciferin readout for ELG1 hits | 350 compounds, 3% hits | shares compounds with ELG1 repair inh | Potency, µM (top dose mostly 46.1 µM), hits mostly inhibitors | cell-free firefly luciferase luminescence counter-screen, ViewLux
ELG1 Luc conf – human ELG1 repair inhibition, luciferase-tagged ELG1 confirmation. shares compounds with ELG1 repair inh. HEK293T ELG1-luciferase levels, luminescence; cells co-treated with 5-fluorouridine. Potency, µM (series often up to 46.1 µM), hits mostly inhibitors. 670 compounds, 68% hits. AID 624248; also: nearly all actives have a fitted effect of over 55% in size
Target sequence (Q96QE3 whole entry, looked up): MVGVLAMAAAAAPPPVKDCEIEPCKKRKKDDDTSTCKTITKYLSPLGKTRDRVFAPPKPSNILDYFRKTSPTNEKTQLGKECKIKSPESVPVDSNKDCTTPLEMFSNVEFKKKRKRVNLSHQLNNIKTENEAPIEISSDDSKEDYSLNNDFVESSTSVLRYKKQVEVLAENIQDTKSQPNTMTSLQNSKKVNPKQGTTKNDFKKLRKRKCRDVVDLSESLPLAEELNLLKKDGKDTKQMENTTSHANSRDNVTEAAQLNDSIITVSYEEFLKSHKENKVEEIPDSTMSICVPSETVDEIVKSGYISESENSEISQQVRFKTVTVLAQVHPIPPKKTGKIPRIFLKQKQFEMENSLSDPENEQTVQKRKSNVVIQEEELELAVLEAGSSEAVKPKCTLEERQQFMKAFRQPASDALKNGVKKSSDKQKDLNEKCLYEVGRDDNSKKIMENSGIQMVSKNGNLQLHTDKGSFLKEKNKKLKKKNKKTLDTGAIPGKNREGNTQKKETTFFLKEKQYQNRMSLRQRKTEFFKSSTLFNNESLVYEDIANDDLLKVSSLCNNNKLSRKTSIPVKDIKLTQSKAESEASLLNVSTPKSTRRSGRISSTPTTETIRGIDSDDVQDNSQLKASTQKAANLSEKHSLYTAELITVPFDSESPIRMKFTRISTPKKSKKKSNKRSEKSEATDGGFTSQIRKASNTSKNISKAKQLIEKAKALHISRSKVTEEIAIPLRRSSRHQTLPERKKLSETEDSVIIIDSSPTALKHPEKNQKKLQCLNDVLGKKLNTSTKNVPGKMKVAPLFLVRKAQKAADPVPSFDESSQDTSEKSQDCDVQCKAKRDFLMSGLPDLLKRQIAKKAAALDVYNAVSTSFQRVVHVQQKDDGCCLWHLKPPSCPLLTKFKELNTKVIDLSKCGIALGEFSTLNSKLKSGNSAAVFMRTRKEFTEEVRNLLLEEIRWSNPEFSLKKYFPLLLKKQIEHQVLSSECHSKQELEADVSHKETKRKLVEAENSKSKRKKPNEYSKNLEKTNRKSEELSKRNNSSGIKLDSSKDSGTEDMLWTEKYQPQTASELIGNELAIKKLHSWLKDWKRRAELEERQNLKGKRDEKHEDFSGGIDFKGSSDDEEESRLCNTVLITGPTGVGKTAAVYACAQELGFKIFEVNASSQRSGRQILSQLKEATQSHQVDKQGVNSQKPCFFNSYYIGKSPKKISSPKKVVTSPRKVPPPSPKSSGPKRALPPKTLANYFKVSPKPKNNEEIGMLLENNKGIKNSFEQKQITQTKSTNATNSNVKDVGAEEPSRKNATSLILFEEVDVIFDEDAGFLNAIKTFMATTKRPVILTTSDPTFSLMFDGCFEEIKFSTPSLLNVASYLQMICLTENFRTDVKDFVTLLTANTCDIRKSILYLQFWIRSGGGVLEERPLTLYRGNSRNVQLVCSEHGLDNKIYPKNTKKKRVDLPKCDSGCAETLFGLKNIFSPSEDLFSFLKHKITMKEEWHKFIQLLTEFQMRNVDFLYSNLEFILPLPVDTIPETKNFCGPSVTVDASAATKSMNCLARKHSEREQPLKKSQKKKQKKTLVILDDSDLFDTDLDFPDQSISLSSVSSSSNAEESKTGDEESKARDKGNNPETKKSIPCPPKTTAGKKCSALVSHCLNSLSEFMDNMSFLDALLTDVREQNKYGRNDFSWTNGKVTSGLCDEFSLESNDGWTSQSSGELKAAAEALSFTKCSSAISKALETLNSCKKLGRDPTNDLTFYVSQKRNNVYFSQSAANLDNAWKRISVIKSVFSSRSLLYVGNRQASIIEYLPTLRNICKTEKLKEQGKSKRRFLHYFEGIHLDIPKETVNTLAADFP
ELG1 MMS Luc – MMS-stimulated human ELG1 repair inhibition, confirmed; shares compounds with ELG1 repair inh; HEK293T luciferase-tagged ELG1 level, MMS stimulated; Potency, µM (highest dose often 46.1 µM), hits mostly inhibitors; 670 compounds, 53% hits; AID 624249; also: nearly all actives have a fitted effect of over 60% in size
ELG1 5FU viab – confirmation of ELG1 repair inhibitors: viability with 5FU; shares compounds with ELG1 repair inh; cell viability with 5-FU, ELG1-dependent repair; Potency, µM (titrated, usually from 46.1 µM), most hits filed as cytotoxic; 670 tested, under 10 active;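 also: ELG1-luc HEK293T cells cotreated with 5-fluorouridine at 10 µM final; viability measured 16 h after compound addition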
ELG1 MMS viab – confirmation of ELG1 repair inhibitors: viability with MMS; shares compounds with ELG1 repair inh; Cell viability with MMS, ELG1-dependent DNA repair; Potency, µM (series often up to 46.1 µM), hits mostly cytotoxic; 670 compounds, 33% hits; AID 624251;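 also: ELG1-luc HEK293T cells co-treated with 10 µM MMS; viability read 16 h after compound addition; nearly all actives have a fitted effect of over 60% in size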
Cell viab unstim – counter-screen for ELG1 repair inhibitors: unstimulated cell viability | AID 624252 | Potency, µM (series often up to 45.9 µM), usual class: cytotoxic | shares compounds with ELG1 repair inh | 900 compounds, 8% hits | cell viability counter-screen, unstimulated, luminescence;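 also: compound exposure lasted 16 hours before reading; nearly all actives have a fitted effect of over 55% in size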
FLuc biochem – counter-screen for ELG1 repair inhibitors: firefly luciferase inhibition; shares compounds with ELG1 repair inh; purified firefly luciferase, luminescence counter-screen; Potency, µM (titrated, usually from 57.5 µM), most hits filed as inhibitors; 350 compounds, 10% hits
Each line names hits and unclear results; the compound was inactive in the other large screens (follow-up assays come after a bar, where shown). Calls follow the shape of the dose curve; as a rule, active = well fitted curve in the direction sought with a large enough effect; inconclusive = small, poorly fitted or top-dose-only effect, or another doubt; inactive = no such curve, though single readings can be large; an effect the other way counts as inactive or inconclusive.

c1cnc2c(c1)ncc1cscc12	ELG1 repair inh inconclusive
COCCNC(=S)N(Cc1cccs1)Cc1cc2cccc(C)c2[nH]c1=O	ELG1 repair inh inconclusive
Cc1ccc(-c2nc3ccccc3n3nnnc23)cc1	ELG1 repair inh inconclusive, KB-V1 cytotox inconclusive | ELG1 FLuc counter inactive | Cell viab unstim inactive | FLuc biochem inconclusive
COc1ccccc1NC(=O)Cn1c(CN2CCCCC2)nc2ccccc2c1=O	none
O=C(COC(=O)c1ccc(S(=O)(=O)N2CCCC2)cc1)Nc1cccc(Br)c1	none
OCCCNc1ncnc2scc(-c3ccc(Cl)cc3)c12	ELG1 repair inh 4.6µM, KB-V1 cytotox inconclusive | ELG1 Luc conf 5.6µM | ELG1 MMS Luc 16µM | ELG1 5FU viab inactive | ELG1 MMS viab inactive | Cell viab unstim inconclusive
C=CCCN([C@H](CO)Cc1ccccc1)S(=O)(=O)c1ccccc1Br	MCF10A rerep inconclusive, ELG1 repair inh inconclusive
Cc1cc(C(=O)COC(=O)c2ccc(F)cc2)c(C)n1C	ELG1 repair inh inconclusive | Cell viab unstim inconclusive
CN(CC(=O)Nc1ccccc1Cl)CC(=O)Nc1sc2c(c1C(N)=O)CCC2	MCF10A rerep 3.3µM, ELG1 repair inh 4.6µM, SW480 rerep inconclusive | ELG1 Luc conf 16µM | ELG1 MMS Luc inconclusive | ELG1 5FU viab inactive | ELG1 MMS viab inactive | Cell viab unstim inconclusive
CC1Cc2cc(-c3csc(NC(=O)Cc4ccccc4)n3)ccc2N1S(C)(=O)=O (configuration not stated)	ELG1 repair inh 7.3µM, KB-3-1 cytotox 21µM, KB-V1 cytotox 3.3µM | ELG1 FLuc counter inconclusive | ELG1 Luc conf 13µM | ELG1 MMS Luc 5.6µM | ELG1 5FU viab inconclusive | ELG1 MMS viab inconclusive | Cell viab unstim 16µM | FLuc biochem inactive
CCOC(=O)c1c(C)[nH]c(C(=O)OCC(=O)Nc2ccccc2)c1C	ELG1 repair inh inconclusive
c1ccc(CNc2c3c(nc4ncnn24)CCCC3)nc1	MCF10A rerep inconclusive, ELG1 repair inh inconclusive
CCN(CC(=O)Nc1ccc2c(c1)OCCO2)C(=O)C1CC(=O)N(c2ccc(OC)cc2OC)C1 (configuration not stated)	KB-V1 cytotox inconclusive
COc1nccnc1NS(=O)(=O)c1ccc(NC(=O)c2ccccc2Br)cc1	none

Screening data: PubChem BioAssay, National Center for Advancing Translational Sciences (NCATS)
